Experimental findings from the supplement of paper PMC6555819 are described below.

The first test deals with RXRa DBDmut IVT, anti-RXR (DBD mutation: RXRa K156A/R161A, NR concentration 90 nM). The test can be described thus: PBM binding z-score (relative to random genomic background probes); higher = stronger binding; sequences stand for … in GC…GCGATTGACAGCGTAGAATGAAGG
Put shortly:
(§1)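 On custom Agilent 4×180K arrays, double-stranded probes with 34-nt variable regions carried direct-repeat seeds, single-nucleotide variants, half-site ablations or random human genomic background. Ligand-free nuclear receptor dimers were applied for 1 h, and binding was read with antibodies against each partner (one per run). Binding z-scores come from regression-normalized fluorescence, with the random background probes as reference.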
For the sequence ATCGAAATGTCGAGGTGAGTATAGAGAAAGGGAA, the PBM binding z-score was -0.737.

Take ACTAGCAGGCCCAGTTTGGGTCACTCAAACAAAG: the PBM binding z-score was -0.882.

Sequence CCTAGTTGGTCGGGAGGTCACACACCGGATATGA showed a PBM binding z-score of 0.718.

For the sequence ATCTCTAGGTAAAGACAGTTCAGTGAATGCAAAT, the PBM binding z-score amounted to 0.247.

Regarding CCGATTGGGGCAAGGTTACCATAACGCACAGCCA, the PBM binding z-score amounted to 0.17.

As to GCTGTTAGGTCAACTGATGGTCAGCTAAAGCTCG, the PBM binding z-score turned out to be 2.11.

In turn, AGAATGAGGTTATACGTAGTTCAGGGAAGAAAGT came in with a PBM binding z-score of 1.54.

CCTTGTTGGTCAAGGTCACACACGCTATAGGTAC: the PBM binding z-score was 1.83.

As to CGTCCAAGGTCAGAGAGGTCAGTTAATGCCGAGT, the PBM binding z-score came to 3.83.

In turn, TCGAGTAGGTCAGGGGCATTCAGAATGGCGTCGA displayed a PBM binding z-score of 0.647.

Sequence GCAGACAGGTGAAACGCAGGAAACTCAGGGTGGC showed a PBM binding z-score of -0.424.

The sequence ACTCGGAGAACAAAGGTCAGAGCTACGCCAGTGA yielded a PBM binding z-score of 0.505.

Take ATCTCTAGGTAAAGATAGATCAGTGAATGCAAAT: the PBM binding z-score was -0.154.

As to CGTCCAAGGGCAAAGGTCAGTGAAGAGATGACGG, the PBM binding z-score came out at 1.64.

TCTCGGAGGACACGAACGGTCAGAGCTCGACATC yielded a PBM binding z-score of 0.557.

Turning to GCGACTGGGGTATCAGCAGGTTACCATAACTTAA, the PBM binding z-score is -0.351.

ATCTCTAGGTAAAAAGTTCAGTGAAAGAGAGGAC showed a PBM binding z-score of 0.695.

For CTCGAAAGGTCGGTTAAGGTGAGTATACGGATAA, the PBM binding z-score came to 0.811.

GCTGCTAGGTCAGGTTGGTCACCTAACGGGTACG showed a PBM binding z-score of 0.0556.

For GGAACGAGGGCAAAGTTGATAGCATCTGTCGACG, the PBM binding z-score turned out to be 2.76.

CCTTACGGGTGACTGACAGGTTATAGCATTTGGA came in with a PBM binding z-score of 0.115.

AATCCAGGGTCATCGTAGGCCAGAGTACGCACAG showed a PBM binding z-score of 3.32.

The sequence ACTAGCAGGCCAAGTCTGGGTCACTCAAACAAAG showed a PBM binding z-score of -0.171.

ATCTCTAGGTAAGACTAAGTTCAGTGAAGAACGC gave a PBM binding z-score of 0.96.

Sequence CAAACTAGGTCAGCGGAAGGTCAAAGTCCGCATG yielded a PBM binding z-score of 1.11.

Turning to GATACAGGGTCAAGGCCGGAGTACGCGTATTGAT, the PBM binding z-score amounted to 2.23.

With GCGTACGGGTCAAAGGTTATAGCATGAATAGAAT, the PBM binding z-score turned out to be 1.83.

Turning to CGATCGAGGGCATGAGTTGATAGCAAATGCCGAT, the PBM binding z-score came to 1.75.

Sequence GTACCTAGGTGAATAGGTCGTTGATGAGTAGGCG showed a PBM binding z-score of -0.37.

As to TCTATTAGTTTATTAGGGCAACCGAAACAGCGGA, the PBM binding z-score came out at 1.92.

The sequence GCTCGGCGGACAAGGTCAGAGCTTTGTCCGTAGA gave a PBM binding z-score of -0.314.

On to ACTAGCAGGCCAAGGGTCTCTCAAGATTAGTCCG, for which the PBM binding z-score was -0.533.

In the case of GCTGCTAGGTCAGGTTGGTCAGATAACGGGTACG, the PBM binding z-score came to 0.652.

Consider GCTAGCAGGCCATTTGAGTCACTCAATGACGGGC, for which the PBM binding z-score was -0.0136.

CGAACGAGGGCATGCGTTGATAGCAAATGCCGAT showed a PBM binding z-score of 2.39.

Sequence AATAGCAGGCCAAGTTTGGGTCACTCAAACAAAG had a PBM binding z-score of -0.564.

TCTAGTTCGTCAAAGGTCACACACTCGAAATGCG registered a PBM binding z-score of 2.95.

ACTTACGGGTCAACGAGGTTATAGTACGCGTATA registered a PBM binding z-score of 2.85.

Sequence AGAATGAGGGCAATGAGTTGATAGCACGGGTGGC came in with a PBM binding z-score of 2.27.

The sequence ACTAGCAGGCCAAGTTTGGGTCACTGAAACAAAG registered a PBM binding z-score of -0.119.

For another test, the system named is RXRa homodimer (NR concentration 180 nM). The description is as above. Put shortly:
as §1
Take ATCGAAATGTCGAGGTGAGTATAGAGAAAGGGAA: the PBM binding z-score turned out to be 0.198.

Turning to ACTAGCAGGCCCAGTTTGGGTCACTCAAACAAAG, the PBM binding z-score was 0.398.

The sequence CCTAGTTGGTCGGGAGGTCACACACCGGATATGA registered a PBM binding z-score of 5.07.

Sequence ATCTCTAGGTAAAGACAGTTCAGTGAATGCAAAT returned a PBM binding z-score of 0.363.

In the case of CCGATTGGGGCAAGGTTACCATAACGCACAGCCA, the PBM binding z-score worked out at 1.09.

Sequence GCTGTTAGGTCAACTGATGGTCAGCTAAAGCTCG gave a PBM binding z-score of 3.51.

In turn, AGAATGAGGTTATACGTAGTTCAGGGAAGAAAGT gave a PBM binding z-score of 2.57.

Sequence CCTTGTTGGTCAAGGTCACACACGCTATAGGTAC returned a PBM binding z-score of 4.51.

For CGTCCAAGGTCAGAGAGGTCAGTTAATGCCGAGT, the PBM binding z-score came out at 5.63.

Turning to TCGAGTAGGTCAGGGGCATTCAGAATGGCGTCGA, the PBM binding z-score worked out at 2.5.

GCAGACAGGTGAAACGCAGGAAACTCAGGGTGGC yielded a PBM binding z-score of 0.715.

The sequence ACTCGGAGAACAAAGGTCAGAGCTACGCCAGTGA displayed a PBM binding z-score of 4.55.

The sequence ATCTCTAGGTAAAGATAGATCAGTGAATGCAAAT yielded a PBM binding z-score of -0.137.

CGTCCAAGGGCAAAGGTCAGTGAAGAGATGACGG: the PBM binding z-score worked out at 6.15.

Regarding TCTCGGAGGACACGAACGGTCAGAGCTCGACATC, the PBM binding z-score amounted to 0.138.

Turning to GCGACTGGGGTATCAGCAGGTTACCATAACTTAA, the PBM binding z-score is 0.229.

In the case of ATCTCTAGGTAAAAAGTTCAGTGAAAGAGAGGAC, the PBM binding z-score is 1.04.

In turn, CTCGAAAGGTCGGTTAAGGTGAGTATACGGATAA gave a PBM binding z-score of 2.41.

Consider GCTGCTAGGTCAGGTTGGTCACCTAACGGGTACG, for which the PBM binding z-score is 1.44.

GGAACGAGGGCAAAGTTGATAGCATCTGTCGACG: the PBM binding z-score worked out at 2.22.

As for CCTTACGGGTGACTGACAGGTTATAGCATTTGGA, the PBM binding z-score came out at 0.941.

The sequence AATCCAGGGTCATCGTAGGCCAGAGTACGCACAG yielded a PBM binding z-score of 6.77.

Turning to ACTAGCAGGCCAAGTCTGGGTCACTCAAACAAAG, the PBM binding z-score came out at 0.902.

Consider ATCTCTAGGTAAGACTAAGTTCAGTGAAGAACGC, for which the PBM binding z-score was found to be 0.46.

The sequence CAAACTAGGTCAGCGGAAGGTCAAAGTCCGCATG returned a PBM binding z-score of 4.98.

As to GATACAGGGTCAAGGCCGGAGTACGCGTATTGAT, the PBM binding z-score amounted to 5.79.

Sequence GCGTACGGGTCAAAGGTTATAGCATGAATAGAAT returned a PBM binding z-score of 9.61.

Take CGATCGAGGGCATGAGTTGATAGCAAATGCCGAT: the PBM binding z-score was found to be 0.725.

In turn, GTACCTAGGTGAATAGGTCGTTGATGAGTAGGCG registered a PBM binding z-score of 1.24.

In turn, TCTATTAGTTTATTAGGGCAACCGAAACAGCGGA came in with a PBM binding z-score of 0.82.

Consider GCTCGGCGGACAAGGTCAGAGCTTTGTCCGTAGA, for which the PBM binding z-score was found to be 2.11.

For ACTAGCAGGCCAAGGGTCTCTCAAGATTAGTCCG, the PBM binding z-score amounted to 0.0173.

Sequence GCTGCTAGGTCAGGTTGGTCAGATAACGGGTACG had a PBM binding z-score of 1.12.

GCTAGCAGGCCATTTGAGTCACTCAATGACGGGC: the PBM binding z-score was -0.11.

Consider CGAACGAGGGCATGCGTTGATAGCAAATGCCGAT, for which the PBM binding z-score is 0.91.

Turning to AATAGCAGGCCAAGTTTGGGTCACTCAAACAAAG, the PBM binding z-score was found to be 0.964.

TCTAGTTCGTCAAAGGTCACACACTCGAAATGCG: the PBM binding z-score was determined as 6.75.

Sequence ACTTACGGGTCAACGAGGTTATAGTACGCGTATA returned a PBM binding z-score of 6.32.

In turn, AGAATGAGGGCAATGAGTTGATAGCACGGGTGGC had a PBM binding z-score of 0.95.

ACTAGCAGGCCAAGTTTGGGTCACTGAAACAAAG: the PBM binding z-score turned out to be 0.982.
